The results in this text go back to PubChem BioAssay (NCI).

Compounds without any hit were thinned out: in the full panel of roughly 83,000, 20% have a hit.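 The endpoint reported here, percent growth, reads 100 for growth as untreated, 0 for no net growth and -100 for all cells dead.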 Active and inactive are the calls of the source. The calls were made as follows: active = growth percent below 10; inactive = the rest.

This assay deals with HL-60(TB) leukemia. In words: NCI-60 one-dose screen, 48 h (100 = growth as untreated, 0 = no growth, -100 = all killed). The following applies: 10 µM unless noted.
`O=c1c2cnn(-c3ccccc3)c2n2c(CN3CCOCC3)nnc2n1-c1ccccc1`: the growth is 102% (inactive). With `C[n+]1c(/C=C/c2c(O)ccc3ccccc23)ccc2ccccc21`, the growth is 17.9% (inactive). Take `COc1ccc(/C=C2\CCCC3=C2N=C2SC(C)=NN2C3c2ccc(OC)c(OC)c2)cc1OC` (stereo not given): the growth is -14.5% (active).

Turning to `COc1ccc2nc(-c3ccc(Cl)cc3)cc(-c3nnc(SC/C(=N\O)c4ccccc4)n3-c3ccccc3)c2c1`, the growth was 55.4% (inactive). Take `CCOC(=O)c1c(C)[nH]c(C(=O)CCC(=O)OC)c1C`: the growth is 94.9% (inactive). For `COc1cccc(Cn2cc3c(c2)-c2oncc2CC3)c1`, the growth is 1.64% (active). With `Cc1cnc(N)nc1OCC(C)(C)CNC(=O)c1cccc(-c2ccc(S(=O)(=O)Nc3ccc4c(c3)N(C(=O)C3CC3)CCC4)cc2)c1`, the growth is 18.2% (inactive).

Consider `COC12C=C/C(=C(/C(=O)OCc3csc(SC)n3)C(=O)CCCCCCCCC3(OC)C=C/C(=C(/C(=O)OCc4cnc(SC)s4)C(=O)CCCCCCCC1)O3)O2` (stereo not given), for which the growth is 6.46% (active). Take `COc1ccc2c(c1)N(CCO)C1=C(C(=O)OC1)C2c1ccc(OC)c(OC)c1` (stereo not given): the growth was -2.68% (active). Then `CC(C)(c1ccccc1)c1cc(O)c(C(C)(C)c2ccccc2)cc1O`, with -6.95% (active); and `CCN(C)c1ccccc1`, with 100% (inactive).

`COc1ccc2[nH]cc(-c3nc(-c4c[nH]c5ncccc45)cs3)c2c1`: the growth is 13.9% (inactive).

Regarding `O=C(NCc1ccccc1O)c1cccc2ccccc12`, the growth is 66.7% (inactive). As for `Cc1ccc(C(c2c(O)c3cc(Br)ccc3[nH]c2=O)c2c(O)c3cc(Br)ccc3[nH]c2=O)cc1`, the growth is 92.2% (inactive).

With `CCOC(=O)c1c2c(c(C)n1C)-c1nn(Cc3ccc(OC)cc3)cc1CC2`, the growth is 73.1% (inactive). As for `CN(C)C(CNc1oc(-c2cccc3ccccc23)nc1C#N)c1ccco1` (stereo not given), the growth was 74.1% (inactive). In the case of `O=C(Nc1ccc(F)cc1)c1ccc(C(=O)Nc2ccc(F)cc2)cc1`, the growth was 107% (inactive). Then `Cc1nc2sc(C(=O)Nc3ccccc3)c(N)c2cc1C(=O)/C=C/c1ccccc1`, with 3.44% (active). Take `C[C@]12C[C@H](O)[C@H]3[C@@H](CCC4=CC(=O)CC[C@@]43C)[C@@H]1CC[C@@H]2C(=O)CO`: the growth was 81.8% (inactive).

Consider `N=C(N)c1ccc(-c2ccc(-c3ccccc3)o2)o1`, for which the growth was -17% (active). In the case of `CCc1ccc(-c2nnc(COc3ccc(-c4nc5ccc(C)cc5[nH]4)cc3OC)o2)cc1`, the growth was 6.14% (active).

As for `COc1ccc(C(O)c2cc3c(N)c(C(=O)Nc4cccc(Br)c4C)sc3nc2C)cc1` (stereo not given), the growth was -41% (active). For the molecule `COc1ccc(C2=Nc3c(N)nc(N)nc3NC(c3cccc(Nc4ccnc5cc(C(F)(F)F)ccc45)c3)C2)cc1` (stereo not given), the growth was 81.6% (inactive). With `CC(=O)c1cc(Cl)ccc1O`, the growth was 103% (inactive). Then `COc1ccc(-c2cc(C(=O)N3N=C(c4ccc(N)cc4)CC3c3ccc(Cl)cc3)c3cc(OC)ccc3n2)cc1` (stereo not given), with 4.62% (active); and `CC1(C)CC[C@]2(C(=O)N[C@H](CO)Cc3ccccc3)CC[C@]3(C)C(=CC[C@@H]4[C@@]5(C)CCCNC(C)(C)[C@@H]5CC[C@]43C)[C@@H]2C1`, with 31.2% (inactive); and `N=C(N)c1ccc(-c2ccc(-c3ccc(F)cc3)s2)cc1`, with -56.1% (active). To `CCCCC(O)(c1ccc(Cl)cc1)C(CN1CCOCC1)c1ccc(Cl)cc1` (stereo not given) belongs 53.6% (inactive); to `CCCCCn1cnc2c(=S)nc[nH]c21`, 95% (inactive).

With `Clc1nc(Cl)c2ncn(C/C=C\Cn3cnc4c(Cl)nc(Cl)nc43)c2n1`, the growth was -70.2% (active).

With `CC1(C)CC([P+](c2ccccc2)(c2ccccc2)c2ccccc2)=NN1`, the growth is -49.2% (active). Take `Clc1ncccc1Nc1ccc2nnc(-c3ccncc3)n2n1`: the growth was 89.5% (inactive). As for `COc1ccc(/C=C/C(=O)Nc2cc(/C=C\c3cc(OC)c(OC)c(OC)c3)cc(OC)c2OC)cc1OC`, the growth is -38.1% (active). With `c1ccc2cc(Cn3cc[n+](Cc4ccc5ccccc5c4)c3)ccc2c1`, the growth is -33.6% (active). Then `CCCn1nc(C(=O)N(C)Cc2ccccc2)c2c1CCC(N1CCc3ccccc31)C2` (stereo not given), with 98% (inactive). Then `CC1Cc2ccccc2O1` (stereo not given), with 102% (inactive); and `COC(=O)C1=NNC(=S)N(c2cc(C)[nH]n2)C(=O)C1`, with 100% (inactive). In the case of `COc1ccc(OC)c(-c2c(C#N)c(-c3ccco3)nc3c2c(-c2ccccc2)nn3-c2ccccc2)c1`, the growth was 105% (inactive).

Turning to `CCc1c(C(=O)N[C@@H](C(=O)OCc2ccccc2)C(C)O)[nH]c2ccc(Cl)cc12` (stereo not given in full), the growth was 122% (inactive). To `CC(=O)NCC(=O)Nc1ccc(-c2nnc3ccccn23)nc1.CC(=O)NCC(=O)Nc1ccc(-c2nnc3ccccn23)nc1.[Pt+2]` belongs 109% (inactive).
